Measurements as given in the supplement of paper PMC10849652.
Targets with a hit are over-represented here; the source holds about 7,900 in all. About 0.6% of all pairs of compound and target were hits.

What was measured:
Test in all cases: log2 fold change, soluble protein after heating vs DMSO (PISA); higher = thermal stabilisation; K562 cells, 10 uM, 30 min; active = over 0.2 and 3.5 SD of the protein, either way, in both replicates (recomputed)
IRAK-1-4 Inhibitor I = compound: C1COCCN1CCN2C3=CC=CC=C3N=C2NC(=O)C4=CC(=CC=C4)[N+](=O)[O-] [IRAK-1-4 Inhibitor I]
How it was run: (§1)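 Thermal stability values are relative to control samples and come from duplicates. They are expressed as log2 fold changes. For measurement, K562 cells (2×10^6 cells/mL) received 10 μM compound for 30 min, and aliquots were heated for 3 min over 48°C-58°C, pooled, and extracted at 4°C in PBS with 0.5% NP-40. Soluble protein, the supernatant after 21,000xg for 90 min, was quantified by TMTpro 16plex LC-MS/MS with equalised channel sums.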

ibrutinib = compound: C=CC(=O)N1CCC[C@@H](n2nc(-c3ccc(Oc4ccccc4)cc3)c3c(N)ncnc32)C1 [ibrutinib]
How it was run: as §1

[1] = compound: CC(=O)c1cnc2ccc(-c3cc(Cl)c(O)c(Cl)c3)nc2c1N[C@H]1CC[C@H](CN(C)C)CC1
How it was run: as §1

ralimetinib = compound: CC(C)(C)Cn1c(N)nc2ccc(-c3[nH]c(C(C)(C)C)nc3-c3ccc(F)cc3)nc21 [ralimetinib]
How it was run: as §1

[2] = compound: CC(C)(O)CC(=O)NCCn1ccc2ncnc(Nc3ccc(Oc4cccc(C(F)(F)F)c4)c(Cl)c3)c21
How it was run: as §1

[3] = compound: CC(C)C1=C2N=C(C=C(N2N=C1)NCC3=CC=CC=C3)NCCCCCCN
How it was run: as §1

[4] = compound: CC(C)C[C@@H](C=O)NC(=O)[C@H](CC(C)C)NC(=O)[C@H](CC(C)C)NC(=O)OCc1ccccc1
How it was run: as §1

pinometostat = compound: CC(C)N(C[C@H]1O[C@@H](n2cnc3c(N)ncnc32)[C@H](O)[C@@H]1O)[C@H]1C[C@@H](CCc2nc3cc(C(C)(C)C)ccc3[nH]2)C1 [pinometostat]
How it was run: as §1

[5] = compound: CC1=C(C2=C(C=C1)C(=O)C3=CC=CC=C3N2CCCN)C
How it was run: as §1

[6] = compound: CC1=C(C=C(C=C1)NC(=O)C2=CC(=CC=C2)N(C)C)NC(=O)C3=CC=C(C=C3)O
How it was run: as §1

[7] = compound: CC1=CC=C(C=C1)SC2=C3C=C(SC3=CN=C2)C(=O)N
How it was run: as §1

[8] = compound: CC1=NC(=CC=C1)C2=C(N=C(N2)C(C)(C)C)C3=CC4=NC=CN=C4C=C3
How it was run: as §1

Nexturastat A = compound: CCCCN(Cc1ccc(C(=O)NO)cc1)C(=O)Nc1ccccc1 [Nexturastat A]
How it was run: as §1

vemurafenib = compound: CCCS(=O)(=O)Nc1ccc(F)c(C(=O)c2c[nH]c3ncc(-c4ccc(Cl)cc4)cc23)c1F [vemurafenib]
How it was run: as §1

[9] = compound: CCCS(=O)(=O)Nc1ccc(F)c(C(=O)c2c[nH]c3ncc(Cl)cc23)c1F
How it was run: as §1

[10] = compound: CCCc1cc(C)[nH]c(=O)c1CNC(=O)c1cc(-c2ccnc(N3CCN(C)CC3)c2)cc2c1cnn2C(C)C
How it was run: as §1

givinostat = compound: CCN(CC)Cc1ccc2cc(COC(=O)Nc3ccc(C(=O)NO)cc3)ccc2c1 [givinostat]
How it was run: as §1

barasertib = compound: CCN(CCCOc1ccc2c(Nc3cc(CC(=O)Nc4cccc(F)c4)[nH]n3)ncnc2c1)CCOP(=O)(O)O [barasertib]
How it was run: as §1

[11] = compound: CC1=C(C(CC(=O)N1)C2=CC=C(C=C2)C(F)(F)F)C(=O)NC3=C(C=C4C(=C3)C=NN4)F
How it was run: as §1

[12] = compound: CC1=C(C=C(C=C1)NC(=O)C2=CC(=CC=C2)C(C)(C)C#N)NC3=CC4=C(C=C3)N=CN(C4=O)C
How it was run: as §1

Measured: log2 fold change

GBE1 (UniProt Q04446)
UniProt Q04446, sequence (Q04446 whole entry, looked up): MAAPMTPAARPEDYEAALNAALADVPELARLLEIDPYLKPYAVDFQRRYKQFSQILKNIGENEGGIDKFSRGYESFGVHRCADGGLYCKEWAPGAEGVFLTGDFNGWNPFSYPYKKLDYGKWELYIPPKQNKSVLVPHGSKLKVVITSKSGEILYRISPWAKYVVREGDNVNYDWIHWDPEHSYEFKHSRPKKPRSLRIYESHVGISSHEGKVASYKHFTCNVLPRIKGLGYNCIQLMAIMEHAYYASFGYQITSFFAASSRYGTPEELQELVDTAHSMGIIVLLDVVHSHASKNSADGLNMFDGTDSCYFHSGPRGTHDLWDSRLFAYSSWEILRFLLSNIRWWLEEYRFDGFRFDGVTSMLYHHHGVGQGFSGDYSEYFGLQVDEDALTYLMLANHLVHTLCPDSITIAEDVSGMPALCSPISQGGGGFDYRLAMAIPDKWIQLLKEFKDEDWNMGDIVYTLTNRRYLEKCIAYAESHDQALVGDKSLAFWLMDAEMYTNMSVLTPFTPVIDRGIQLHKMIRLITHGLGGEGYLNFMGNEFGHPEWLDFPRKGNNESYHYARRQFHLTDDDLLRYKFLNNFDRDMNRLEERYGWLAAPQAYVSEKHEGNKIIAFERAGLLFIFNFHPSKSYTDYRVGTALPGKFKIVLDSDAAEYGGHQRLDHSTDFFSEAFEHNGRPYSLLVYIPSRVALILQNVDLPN
inactive: IRAK-1-4 Inhibitor I -0.241 | ibrutinib -0.026 | [1] -0.102 | ralimetinib 0.051 | [2] -0.074 | [3] -0.23 | [4] 0.027 | pinometostat 0.186 | [5] 0.04 | [6] 0.08 | [7] 0.128 | [8] 0.014 | Nexturastat A 0 | vemurafenib 0.162 | [9] 0.065 | [10] 0.005 | givinostat 0.038 | barasertib 0.109

IFT74 (UniProt Q96LB3)
inactive: IRAK-1-4 Inhibitor I 0.067 | ibrutinib 0.146 | [1] 0.02 | ralimetinib 0.27 | [2] -0.095 | [3] 0.191 | [4] 0.076 | pinometostat -0.024 | [11] -0.085 | [5] 0.071 | [12] -0.086 | [6] -0.044 | [7] -0.01 | [8] -0.084 | vemurafenib -0.059 | [9] 0.005 | [10] -0.007 | givinostat 0.26 | barasertib -0.037
active: Nexturastat A 0.746

GMEB2 (UniProt Q9UKD1)
active: [5] -0.367
inactive: IRAK-1-4 Inhibitor I -0.021 | ibrutinib 0.061 | [1] -0.022 | ralimetinib 0.018 | [2] -0.158 | [3] 0.006 | [4] -0.128 | pinometostat 0.145 | [11] 0.004 | [12] 0.038 | [6] -0.033 | [7] 0.041 | [8] -0.066 | Nexturastat A 0.09 | vemurafenib 0.012 | [9] 0.041 | [10] -0.088 | givinostat 0.087 | barasertib 0.029

GALK1 isoform 2 (UniProt P51570)
inactive: IRAK-1-4 Inhibitor I 0.046 | ibrutinib 0.024 | [1] 0.018 | ralimetinib 0.081 | [2] -0.081 | [3] -0.004 | [4] -0.121 | pinometostat 0.041 | [11] 0.023 | [5] -0.018 | [12] 0.244 | [6] 0.004 | [7] 0.144 | [8] 0.02 | Nexturastat A -0.082 | vemurafenib 0.144 | [9] 0.183 | [10] 0.033 | givinostat 0.018 | barasertib -0.007

GSK3A (UniProt P49840)
inactive: IRAK-1-4 Inhibitor I 0.099 | ibrutinib 0.011 | ralimetinib -0.061 | [2] -0.107 | [3] 0.011 | [4] -0.022 | pinometostat -0.031 | [11] 0.011 | [5] 0.022 | [12] -0.025 | [6] 0.009 | [7] 0.197 | [8] 0.021 | Nexturastat A -0.094 | vemurafenib -0.023 | [9] -0.003 | [10] -0.039 | givinostat -0.053 | barasertib 0.014
active: [1] 0.303

HSPA2 (UniProt P54652)
UniProt P54652, sequence (P54652 whole entry, looked up): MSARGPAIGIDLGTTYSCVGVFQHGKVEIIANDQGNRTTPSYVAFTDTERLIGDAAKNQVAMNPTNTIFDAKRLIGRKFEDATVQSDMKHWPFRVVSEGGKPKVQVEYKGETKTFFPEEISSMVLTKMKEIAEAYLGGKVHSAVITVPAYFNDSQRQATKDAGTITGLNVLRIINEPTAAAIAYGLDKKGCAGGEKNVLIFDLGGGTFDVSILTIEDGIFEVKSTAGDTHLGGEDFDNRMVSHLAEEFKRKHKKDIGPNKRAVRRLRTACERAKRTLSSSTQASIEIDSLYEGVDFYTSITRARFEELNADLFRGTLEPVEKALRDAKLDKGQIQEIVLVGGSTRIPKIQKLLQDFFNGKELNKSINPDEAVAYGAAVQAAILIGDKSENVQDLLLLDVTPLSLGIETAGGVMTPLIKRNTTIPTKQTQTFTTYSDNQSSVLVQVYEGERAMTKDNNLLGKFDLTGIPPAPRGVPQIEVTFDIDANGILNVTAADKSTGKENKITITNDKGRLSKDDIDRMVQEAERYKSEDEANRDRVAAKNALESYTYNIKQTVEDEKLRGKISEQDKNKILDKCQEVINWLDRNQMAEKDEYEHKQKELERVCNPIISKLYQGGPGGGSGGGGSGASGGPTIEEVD
inactive: IRAK-1-4 Inhibitor I 0.008 | ibrutinib -0.006 | [1] -0.28 | ralimetinib 0.01 | [4] 0.041 | pinometostat 0.05 | [11] 0.023 | [12] -0.109 | [6] 0.046 | [8] -0.039 | [10] 0.057 | givinostat 0.13 | barasertib -0.004
active: [3] -0.441

GOLGA8R (UniProt I6L899)
UniProt I6L899, sequence (I6L899 whole entry, looked up): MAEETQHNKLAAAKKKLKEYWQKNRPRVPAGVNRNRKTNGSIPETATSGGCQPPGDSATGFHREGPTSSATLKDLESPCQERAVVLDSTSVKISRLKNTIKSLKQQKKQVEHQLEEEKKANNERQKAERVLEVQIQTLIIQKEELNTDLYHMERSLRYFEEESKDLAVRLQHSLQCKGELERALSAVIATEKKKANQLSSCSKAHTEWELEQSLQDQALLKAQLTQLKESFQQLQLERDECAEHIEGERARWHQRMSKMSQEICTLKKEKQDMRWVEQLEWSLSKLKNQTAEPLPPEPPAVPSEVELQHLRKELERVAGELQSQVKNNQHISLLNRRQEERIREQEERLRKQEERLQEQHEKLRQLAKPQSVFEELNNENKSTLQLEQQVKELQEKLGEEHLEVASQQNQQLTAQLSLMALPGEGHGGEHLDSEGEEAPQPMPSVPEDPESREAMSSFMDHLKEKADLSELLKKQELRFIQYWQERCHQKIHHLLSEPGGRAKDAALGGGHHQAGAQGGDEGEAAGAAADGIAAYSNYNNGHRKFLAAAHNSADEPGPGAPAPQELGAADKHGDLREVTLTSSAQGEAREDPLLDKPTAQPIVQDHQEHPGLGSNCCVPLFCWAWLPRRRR
inactive: IRAK-1-4 Inhibitor I 0.003 | ibrutinib 0.04 | [1] -0.106 | ralimetinib 0.247 | [3] 0.227 | [4] 0.177 | pinometostat 0.035 | [5] 0.201 | [6] -0.037 | [7] 0.041 | [8] -0.205 | vemurafenib 0.06 | [9] -0.086 | givinostat 0.223 | barasertib 0.048

HDAC7 isoform 5 (UniProt Q8WUI4)
UniProt Q8WUI4, sequence (Q8WUI4 whole entry, looked up): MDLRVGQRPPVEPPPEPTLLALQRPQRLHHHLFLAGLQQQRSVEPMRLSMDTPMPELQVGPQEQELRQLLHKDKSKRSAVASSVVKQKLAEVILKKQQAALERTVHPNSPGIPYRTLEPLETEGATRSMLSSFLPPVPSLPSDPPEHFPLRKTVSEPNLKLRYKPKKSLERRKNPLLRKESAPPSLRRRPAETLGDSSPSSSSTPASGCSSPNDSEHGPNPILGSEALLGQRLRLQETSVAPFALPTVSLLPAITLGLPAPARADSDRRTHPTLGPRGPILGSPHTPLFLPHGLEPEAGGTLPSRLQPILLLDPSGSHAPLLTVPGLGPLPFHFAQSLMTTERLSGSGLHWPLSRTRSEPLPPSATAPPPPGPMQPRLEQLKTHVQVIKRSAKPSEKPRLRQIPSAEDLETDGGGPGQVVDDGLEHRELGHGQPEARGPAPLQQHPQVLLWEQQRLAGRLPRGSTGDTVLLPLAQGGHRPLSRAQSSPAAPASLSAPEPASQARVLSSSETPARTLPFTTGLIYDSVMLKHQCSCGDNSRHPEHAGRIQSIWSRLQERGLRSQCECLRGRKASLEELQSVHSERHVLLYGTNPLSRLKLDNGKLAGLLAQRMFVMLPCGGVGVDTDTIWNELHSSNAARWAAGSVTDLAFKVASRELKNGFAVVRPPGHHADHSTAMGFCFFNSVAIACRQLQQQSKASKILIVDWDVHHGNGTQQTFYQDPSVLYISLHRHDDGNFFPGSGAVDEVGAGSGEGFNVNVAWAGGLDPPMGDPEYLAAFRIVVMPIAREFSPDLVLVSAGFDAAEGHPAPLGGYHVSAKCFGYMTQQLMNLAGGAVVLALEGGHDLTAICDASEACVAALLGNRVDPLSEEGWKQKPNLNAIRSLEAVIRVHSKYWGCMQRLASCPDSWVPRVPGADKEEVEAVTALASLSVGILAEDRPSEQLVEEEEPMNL
active: [1] -0.561
inactive: IRAK-1-4 Inhibitor I 0.094 | ibrutinib -0.007 | ralimetinib -0.123 | [2] -0.031 | [3] 0.108 | [4] 0.036 | pinometostat 0.035 | [11] 0.029 | [5] 0.065 | [12] -0.01 | [6] 0.028 | [7] -0.043 | [8] -0.002 | Nexturastat A 0.108 | vemurafenib 0 | [9] -0.009 | [10] -0.014 | barasertib 0

GLIPR2 (UniProt Q9H4G4)
UniProt Q9H4G4, sequence (Q9H4G4 whole entry, looked up): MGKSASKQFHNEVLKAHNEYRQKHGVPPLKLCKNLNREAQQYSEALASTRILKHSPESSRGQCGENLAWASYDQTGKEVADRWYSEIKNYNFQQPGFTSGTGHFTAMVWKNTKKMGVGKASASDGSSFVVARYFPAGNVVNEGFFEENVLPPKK
inactive: IRAK-1-4 Inhibitor I 0.038 | ibrutinib -0.047 | [1] -0.01 | ralimetinib 0.04 | [2] 0.06 | [4] 0.012 | pinometostat 0.03 | [5] 0.061 | [12] 0.156 | [6] -0.152 | [7] -0.054 | [8] -0.032 | Nexturastat A 0.062 | vemurafenib 0.092 | [9] -0.014 | [10] 0.028 | givinostat 0.009 | barasertib 0
active: [3] -0.35

GCLM (UniProt P48507)
inactive: IRAK-1-4 Inhibitor I -0.065 | ibrutinib -0.038 | [1] 0.106 | ralimetinib 0.002 | [2] -0.104 | [3] -0.034 | [4] 0.02 | pinometostat 0.049 | [11] -0.078 | [5] -0.023 | [12] 0.044 | [6] -0.04 | [7] 0.019 | [8] 0.057 | Nexturastat A -0.006 | vemurafenib 0.1 | [9] 0.099 | [10] 0.002 | givinostat 0.074 | barasertib 0.066

HNRNPH1 (UniProt P31943)
UniProt P31943, sequence (P31943 whole entry, looked up): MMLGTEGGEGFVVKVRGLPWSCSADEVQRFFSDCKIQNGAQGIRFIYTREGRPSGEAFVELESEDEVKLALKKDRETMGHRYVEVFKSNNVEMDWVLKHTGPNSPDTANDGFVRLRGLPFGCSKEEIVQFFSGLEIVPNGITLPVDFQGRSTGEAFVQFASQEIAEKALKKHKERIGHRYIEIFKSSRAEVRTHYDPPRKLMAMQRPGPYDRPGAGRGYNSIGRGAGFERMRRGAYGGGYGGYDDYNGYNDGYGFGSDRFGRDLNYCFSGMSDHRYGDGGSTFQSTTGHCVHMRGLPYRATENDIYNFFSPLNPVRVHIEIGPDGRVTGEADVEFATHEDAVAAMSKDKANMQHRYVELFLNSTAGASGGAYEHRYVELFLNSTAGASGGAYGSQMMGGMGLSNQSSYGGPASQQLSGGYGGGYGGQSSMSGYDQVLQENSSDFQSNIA
active: [3] -0.427
inactive: IRAK-1-4 Inhibitor I -0.032 | ibrutinib 0.048 | [1] -0.176 | ralimetinib -0.018 | [2] 0 | [4] 0.131 | pinometostat 0.031 | [11] 0.011 | [5] -0.045 | [12] 0.077 | [6] -0.044 | [7] 0.005 | [8] 0.047 | Nexturastat A 0.201 | vemurafenib 0.086 | [9] 0.144 | [10] 0.029 | givinostat 0.115 | barasertib 0.05

HADHB (UniProt P55084)
inactive: IRAK-1-4 Inhibitor I -0.025 | ibrutinib 0.074 | [1] -0.326 | ralimetinib 0.068 | [2] -0.155 | [3] 0.37 | [4] -0.106 | pinometostat -0.05 | [11] -0.147 | [5] 0.104 | [12] 0.19 | [6] -0.248 | [7] -0.002 | [8] -0.012 | Nexturastat A -0.085 | vemurafenib -0.047 | [9] -0.042 | [10] 0.113 | givinostat 0.064 | barasertib 0

IGF2BP2 (UniProt Q9Y6M1)
UniProt Q9Y6M1, sequence (Q9Y6M1 whole entry, looked up): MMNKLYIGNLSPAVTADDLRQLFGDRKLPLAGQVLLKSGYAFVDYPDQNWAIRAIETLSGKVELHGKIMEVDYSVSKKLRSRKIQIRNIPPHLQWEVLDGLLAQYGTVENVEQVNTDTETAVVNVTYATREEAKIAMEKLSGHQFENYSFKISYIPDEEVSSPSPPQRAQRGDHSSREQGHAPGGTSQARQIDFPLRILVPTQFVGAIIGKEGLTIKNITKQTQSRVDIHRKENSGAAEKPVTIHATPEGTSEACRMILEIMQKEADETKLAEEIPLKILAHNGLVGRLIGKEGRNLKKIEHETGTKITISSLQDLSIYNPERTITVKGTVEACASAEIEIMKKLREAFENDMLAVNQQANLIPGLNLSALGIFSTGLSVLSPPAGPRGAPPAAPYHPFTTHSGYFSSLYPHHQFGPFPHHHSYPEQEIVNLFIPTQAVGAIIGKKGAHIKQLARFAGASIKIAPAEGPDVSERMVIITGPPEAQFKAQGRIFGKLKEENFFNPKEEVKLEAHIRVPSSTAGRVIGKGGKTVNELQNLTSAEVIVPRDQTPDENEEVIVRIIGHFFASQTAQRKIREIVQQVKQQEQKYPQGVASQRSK
inactive: IRAK-1-4 Inhibitor I -0.168 | ibrutinib 0.048 | [1] -0.011 | ralimetinib 0.209 | [2] 0.037 | [3] -0.249 | [4] 0.106 | pinometostat 0.477 | [11] 0.087 | [5] -0.054 | [12] 0.009 | [6] -0.001 | [7] -0.008 | [8] -0.094 | Nexturastat A 0.383 | vemurafenib 0.065 | [9] 0 | [10] -0.011 | givinostat 0.153 | barasertib -0.041

GEMIN2 (UniProt O14893)
UniProt O14893, sequence (O14893 whole entry, looked up): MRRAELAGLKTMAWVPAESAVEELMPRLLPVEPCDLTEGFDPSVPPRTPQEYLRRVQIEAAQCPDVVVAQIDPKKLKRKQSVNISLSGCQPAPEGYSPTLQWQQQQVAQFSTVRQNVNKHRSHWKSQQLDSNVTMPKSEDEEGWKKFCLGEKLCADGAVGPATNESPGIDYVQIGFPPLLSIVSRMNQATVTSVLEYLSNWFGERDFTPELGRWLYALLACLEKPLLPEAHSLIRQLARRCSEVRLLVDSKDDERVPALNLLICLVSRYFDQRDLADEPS
inactive: IRAK-1-4 Inhibitor I -0.046 | ibrutinib 0.055 | [1] -0.061 | ralimetinib 0.049 | [2] -0.307 | [4] 0.012 | pinometostat -0.096 | [11] 0.044 | [12] -0.073 | [6] 0.033 | [7] 0 | [8] -0.002 | Nexturastat A 0.243 | vemurafenib -0.028 | [9] -0.023 | [10] 0.029 | barasertib 0.078

GTPBP6 (UniProt O43824)
inactive: IRAK-1-4 Inhibitor I -0.043 | ibrutinib -0.081 | [1] 0.028 | ralimetinib 0.039 | [2] 0.111 | [3] 0.204 | [4] 0.024 | pinometostat 0.062 | [11] 0.112 | [5] 0.013 | [12] 0.038 | [6] 0.014 | [8] -0.042 | Nexturastat A -0.037 | vemurafenib 0.015 | [10] 0.006 | givinostat -0.062 | barasertib -0.015

GEMIN5 (UniProt Q8TEQ6)
active: [3] -0.422 | [5] -0.28
inactive: IRAK-1-4 Inhibitor I -0.037 | ibrutinib -0.014 | [1] -0.155 | ralimetinib 0.034 | [2] -0.049 | [4] 0.033 | pinometostat 0.043 | [11] 0.004 | [12] 0.035 | [6] -0.038 | [7] 0.009 | [8] -0.013 | Nexturastat A -0.004 | vemurafenib 0.015 | [9] 0.093 | [10] 0.018 | givinostat -0.1 | barasertib 0.019

FUCA1 (UniProt P04066)
UniProt P04066, sequence (P04066 whole entry, looked up): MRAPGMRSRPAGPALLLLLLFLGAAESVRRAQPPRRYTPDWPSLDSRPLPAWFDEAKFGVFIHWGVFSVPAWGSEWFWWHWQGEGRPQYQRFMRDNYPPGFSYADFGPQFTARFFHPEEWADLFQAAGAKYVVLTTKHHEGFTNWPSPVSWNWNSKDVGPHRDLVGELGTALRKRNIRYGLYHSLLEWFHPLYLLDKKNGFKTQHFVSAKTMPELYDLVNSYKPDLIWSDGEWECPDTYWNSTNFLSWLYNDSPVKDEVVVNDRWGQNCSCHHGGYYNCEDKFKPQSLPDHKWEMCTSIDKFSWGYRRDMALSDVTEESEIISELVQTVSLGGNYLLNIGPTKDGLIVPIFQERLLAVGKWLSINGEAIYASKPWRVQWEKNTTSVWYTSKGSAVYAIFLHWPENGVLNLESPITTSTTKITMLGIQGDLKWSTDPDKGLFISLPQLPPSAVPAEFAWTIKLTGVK
inactive: IRAK-1-4 Inhibitor I -0.003 | ibrutinib 0.018 | [1] -0.049 | ralimetinib -0.067 | [2] 0.056 | [3] -0.054 | [4] 0.003 | pinometostat -0.03 | [11] -0.008 | [5] -0.199 | [12] 0.03 | [6] 0.009 | [7] 0.021 | [8] 0.092 | Nexturastat A -0.054 | vemurafenib -0.007 | [9] 0.066 | [10] -0.016 | givinostat 0 | barasertib 0.012
